According to the supplement of paper PMC6555819:

These sequences were tested on VDR:RXRa (NR concentration 270 nM, RXRa partner concentration 90 nM) (assay: PBM binding z-score (relative to random genomic background probes); higher = stronger binding; sequences stand for … in GC…GCGATTGACAGCGTAGAATGAAGG).
Description: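 Protein-binding microarray (Agilent 4x180K custom design, double-stranded 60-nt probes: 5' GC cap, 34-nt variable region, 24-nt constant primer region; full probe sequence given). Purified or IVT nuclear receptor:RXRα heterodimers (3:1 NR:RXRα, mostly 270:90 nM) or homodimers were incubated for 1 h in PBS with 2% milk and no ligand, then detected with Alexa488 antibodies. Fluorescence from o1-orientation probes (~5 replicates averaged) was converted to z-scores against 500 random hg19 background probes. Variable regions are seed direct-repeat (DR0–DR5) sites, all their single-nucleotide variants and half-site ablations.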

Sequence | PBM binding z-score
CGAACTAGGTCAAAGGACAGCGAAAGGCGACGTA | 1.47
TAGCCTAGGTCATTGGGCCAGTATAGTACGCATC | 2.11
TTATCAAGGTGAAAGGTCGTTGATGCACGCCTTG | 3.29
TCTCGGAGGACACGAAAGGGCAGAGCTCGACATC | -0.0327
CCTACTGGGCCATTGAGAGGTCATTGATCATATG | 3.81
CAGCCTAGTTCAGGGCCAGTATAGGAGGAACGTT | -0.0838
TTACCAAGGTGAAAGGTCGTTGAAGCACGCCTTG | 3.42
GCTGCTAGGTCAGGTTGGTCTGCTAACGGGTACG | 0.509
CCTAGTTGGTCAAGGTAACACACGCTATAGGTAC | 0.707
ATACGTAGGTTATCGGGTCATTCAGTTTGCGCAT | 5.06
CGAACTAGGTCAACGGACAGTGAAAGGCGACGTA | 1.12
CCTAGCAGACCAATCTGGGTCACTCAAGGCTTGA | 0.199
TGACTGAGGTTAAAGATCAGGGAACGTGGCGTCG | 1.69
CTATATAGGTTAAGGGGGTCATTCAGTTTGAAAG | 7.71
TCTTGTAGATCAAAGGTCAAGAAAGCCGAAGCCT | 4.14
CAAACTAGGTCAAAGGTCAAAATCGAGCCAACCA | 6.43
AATACAGGGACATCGTAGGCCAGAGTACGCACAG | -0.0914
ATATGTAGGTTAGGGTCATTCAAAAAGTAGGGAA | 4.58
CCTTACCGGTCAAGGTTATAGCACGGGTGGTACG | 0.829
ATCGAAACGTCGACGAGGTGAGTATACACCGTTT | -0.119

Sequence | PBM binding z-score
CGAACTAGGTCCCCAGGACAGTGAAGAGGTTGGA | -0.892
CGTCCAAGGTCAATGCTAGGCCAGTGAAAGCATT | 3.78
CGAACTAGGTCAAAGTACAGTGAAAGGCGACGTA | 1.84
TTACCAAGGTAAAAGGTCGTTGATGCACGCCTTG | 2.6
CCTACTGGGCCAAAGGACATTGATTCCAATGCTC | -0.439
TCGAGTAGGTTACGAGGGCATTCAGGGATGAAGA | 2.32
GATACAGGGGCAAGGCCAGAGTACGCGTATTGAT | 0.153
TAGCCTAGGTCATTGTGCCAGTATAGTACGCATC | 2.33
AGTCAAAGTTCATCTTGGTAACGTAAGATATGCT | 4.41
GCTGCTAGGTCAACTGATGGTGAGCTAAAGCTCG | 1.13
TCGAGTAGGTTACGGGGGCTTTCAGGGATGAAGA | 2.02
CAAACTAGGTCACAGGGGTCAAAGTCCGTGCGTA | 8.24
ATATGTAGGTTATGGTCATTCAGAAAGTAGGGAA | 0.871
ATATGTAGGTTAGGGTCATTCGGAAAGTAGGGAA | 4.45
ATATGTAGGTTAGGGTCATTCCGAAAGTAGGGAA | 4.54
AGTCAAAGTTCATCAAGGTAACGTAAGATATGCT | 5.55
TCTAGTTGGTCAAAGGTCTCACACTCGAAATGCG | 1.42
CCTACTGGGCCAAAAAGGTAATTGATGCCGATAA | -0.157
CGTGCAAGGTCAGAGAGGTCAGTGAATGCCGAGT | 7.22
CGAACTAGGTCAAAGGACAGGGAAAGGCGACGTA | 1.27
